From PubChem BioAssay AID624116 (National Center for Advancing Translational Sciences (NCATS), 2012) come the findings set out here.

The test is described as follows: qHTS Assay for Rab9 Promoter Activators: Hit Validation Using Renilla Luciferase Read-Out for Rab9. The method in brief: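 Huh7 cells stably carrying promoter-luciferase reporter, exposed to compound for 24 h at 37 deg C. Luminescence read 10 min after adding luciferase detection reagent at room temperature.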

Results filed as inconclusive are left out. Where a call stands in place of a potency, no number is given. Calls of active or inactive are those of the source. Calls come from the whole dose curve; as a rule, active = well fitted activation curve with a large enough effect; inconclusive = small, poorly fitted or top-dose-only effect; inactive = no such curve, though single readings can be large or run the other way.

Consider `CCOC(=O)c1cc2sccc2n1CC(=O)N1CCCc2ccccc21`, for which the Potency result is “inactive”.

As for `Cc1ccc(N=Cc2sc(O)c3ccccc23)c(C)c1`, the Potency result is “inactive”. The value for `CCOc1cc(C2C(C#N)=C(N)Oc3n[nH]c(C)c32)ccc1OCCN1CCOCC1` (stereo not drawn) was “inactive”.

Consider `CCc1cc(C(=O)Nc2ccccc2)cs1`, for which the Potency result was “inactive”. In the case of `CC1=C(C(=O)OC2CCCC(C)C2)C(c2ccccc2)NC(=O)N1` (stereo not drawn), the Potency entry is “inactive”. Next, `Cc1ccc(NC(=O)c2cccc(N3C(=O)CCC3=O)c2)nc1`: “inactive”; `O=C(NC1CCCC1)C(c1ccc(F)cc1)N(C(=O)c1csnn1)c1ccccc1` (stereo not drawn): “inactive”; `CC(C)(C)C(=O)NC(=S)Nc1ccccc1F`: “inactive”.

With `CCOC(=O)CSc1nc2cc(C)ccc2cc1C#N`, the Potency entry is “inactive”. Consider `CC(C)C(NC(=O)c1ccc([N+](=O)[O-])cc1Cl)C(=O)N1CCCC1` (stereo not drawn), for which the Potency entry was “inactive”. The value for `COc1ccc(-n2c(N)c(C(=O)NCc3ccco3)sc2=S)cc1` was “inactive”; that for `COc1ccc(NC(=O)CSc2ccc([N+](=O)[O-])cc2)cc1S(=O)(=O)N1CCOCC1` was “inactive”. As for `O=C(CCc1cccc(Cl)c1)NC1CCCN(Cc2ccccc2F)C1` (stereo not drawn), the Potency result is “inactive”.

`CC(C)CC(=O)N1CCN(c2ccc(NC(=O)c3ccco3)cc2)CC1`: the Potency entry was “inactive”.

In the case of `COC(=O)c1ccccc1NC(=O)c1cc(-c2cccs2)on1`, the Potency result is “inactive”.

As for `COc1cccc(C(C(=O)NC2CCCC2)N(CCC(C)C)C(=O)CCC(=O)Nc2cc(C)on2)c1` (stereo not drawn), the Potency result was “inactive”. `CN(C)/C=N/c1c(C#N)cnn1-c1nc2ccccc2s1`: the Potency entry was “inactive”. Next, `CCC(=O)N1c2ccccc2NC2=C(C(=O)CCC2)C1c1ccc(N(C)C)cc1` (stereo not drawn): “inactive”.
